SMARCA2 act: SMARCA2 function activation, primary screen; MG213 cells, MMTV-luciferase reporter, dexamethasone, overnight; activation, % at 9.1 µM; 370,000 tested, 1% active; AID 652017; in the data active means activation above about 7.8%;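 further: 0% = vehicle wells and 100% = reference activator wells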
hcDAF-12 act: activators of H. contortus DAF-12 nuclear receptor. HEK293 hcDAF-12 lit1-tk-luc reporter, luminescence; 0% DMSO, 100% Δ7-dafachronic acid. activation, % at 6.8 µM. 370,000 tested, 1.4% active. AID 652067;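 active means activation above the mean of all tested compounds plus 3 SD, cut at about 5.5% in these data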;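 further: 100% = response to 3 µM Δ7-dafachronic acid high control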
DAX1 inh-1: blocks DAX1 repression of SF-1 activated StAR promoter; HEK293T StAR-luciferase reporter, SF-1/DAX-1 repression relief; inhibition, % at 6.8 µM; 370,000 tested, 1.1% active;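 active means inhibition above the mean over all tested compounds plus 3 SD, cut at about 3.6% in these data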;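 further: 0% = DAX-1 cells with DMSO and 100% = cells lacking DAX-1 with DMSO; higher inhibition means more luminescence from relief of DAX-1 repression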
hgDAF-12 ag: activates the H. glycines DAF-12 receptor ligand-binding domain | HEK293 GAL4-hgDAF12 UAS-luciferase reporter, agonist luminescence; normalized to butyrate control | activation, % at 6.8 µM | 370,000 tested, 1.8% active | AID 687014;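 active means activation above a cutoff set at the mean of all screened compounds plus 3 SD, cut at about 10% in these data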;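 further: 0% = DMSO wells and 100% = sodium butyrate wells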
DAX1 inh-2: inhibitors of human orphan nuclear receptor DAX1 (NR0B1); HEK293 Gal4-DAX1 luciferase reporter, luminescence; inhibition, % at 6.75 µM; 340,000 tested, 0.99% active;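 active means inhibition above the mean over all tested compounds plus 3 SD, cut at about 4.2% in these data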;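 further: 0% = DAX1-transfected cells with DMSO and 100% = empty-vector control cells with DMSO; inhibition shows as a rise in luminescence from relieved DAX1 repression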
Target sequence (P51843 207-470 limits assumed): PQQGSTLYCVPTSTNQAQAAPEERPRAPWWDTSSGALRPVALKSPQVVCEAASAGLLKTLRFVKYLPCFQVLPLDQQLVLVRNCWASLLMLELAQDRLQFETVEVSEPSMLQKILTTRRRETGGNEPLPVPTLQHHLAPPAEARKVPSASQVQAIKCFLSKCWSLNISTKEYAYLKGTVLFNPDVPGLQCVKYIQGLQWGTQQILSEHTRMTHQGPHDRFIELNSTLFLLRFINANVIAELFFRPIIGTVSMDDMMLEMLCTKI
ssDAF-12 act: activators of S. stercoralis DAF-12 nuclear receptor; HEK293 ssDAF-12/GRIP1 lit1-tk-luc reporter, luminescence; % of 3 µM dafachronic acid response; activation, % at 6.8 µM; 370,000 tested, 1% active; AID 652126;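 active means activation above the mean over all tested compounds plus 3 SD, cut at about 0.9% in these data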;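 further: 0% = DMSO-only wells and 100% = 3 µM delta7-dafachronic acid wells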
LXRb hcDAF ctr: activates human LXR-beta, counter-screen for hcDAF-12 agonists; shares compounds with hcDAF-12 act; HEK293 Gal4-LXR tk-luc reporter, luminescence, 24 h; normalized: DMSO 0%, positive control 100%; activation, % at 6.8 µM; 3,400 tested, under 10 active;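 active means mean percent activation of the reporter above a cutoff set as the average over tested compounds plus their standard deviation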
hcDAF12 conf: hcDAF-12 agonism, confirmation assay; activation, % at 6.8 µM; AID 743032; shares compounds with hcDAF-12 act; 3,400 tested, 61% active; HEK293 hcDAF-12 lit1-tk-luc reporter, luminescence; % of Δ7-dafachronic acid response;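 active means mean activation across triplicate tests above the threshold derived from the earlier primary screen, cut at about 5.5% in these data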;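 further: 0% = DMSO only wells and 100% = 3 µM Δ7-dafachronic acid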
hgDAF12 ag: hgDAF-12 agonism, confirmation assay. shares compounds with hgDAF-12 ag. HEK293 GAL4-hgDAF12 luciferase reporter, agonist mode; percent of butyrate response. activation, % at 6.8 µM. 3,300 tested, 80% active;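 active means mean activation over triplicate wells above the hit cutoff derived from the earlier primary screen, cut at about 11% in these data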;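 further: 0% = DMSO low control and 100% = 2 mM sodium butyrate high control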
LXRb DAF12 ctr: LXR-beta agonism as DAF-12 counter-screen; AID 743051; 3,300 tested, under 10 active; activation, % at 6.8 µM; HEK293 Gal4-LXR luciferase reporter, 24 h; shares compounds with hgDAF-12 ag;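 active means mean activation of the triplicate above a set limit carried over from the primary screen, none filed active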
The depositor's hits bear a star; nt = no result given. A selection: hits, their analogues and other compounds. The true share with any hit is near 4.8%.

SMILES	SMARCA2 act	hcDAF-12 act	DAX1 inh-1	hgDAF-12 ag	DAX1 inh-2	ssDAF-12 act	hgDAF12 ag	LXRb DAF12 ctr	others
O=C(Nc1ccc2ccccc2n1)c1ccccc1	5	13*	2	20*	4	1.1*	21*	1	LXRb hcDAF ctr=2;hcDAF12 conf=12*
CCOc1cc(/C=N/NC(=O)COc2ccc(C)cc2)ccc1OC(=O)c1cccs1	-2	0	-1	0	-1	-1	nt	nt
CCN(CC)c1ccc2cc(-c3nc4ccccc4[nH]3)c(=O)oc2c1	nt	nt	nt	nt	-2	nt	nt	nt
Nc1ccc(CCc2nc3ccccc3o2)cc1	4	2	4	13*	1	-1	13*	1
O=C1CCC[C@H]2Cc3nc4cccc(Cl)c4cc3C[C@]23CCCN13	nt	-2	nt	2	nt	-1	nt	nt
COCCCn1c(=O)c2sccc2n(Cc2ccccc2)c1=O	-5	-2	0	-1	0	-1	nt	nt
Cc1cccc(Cn2cc(CN3CC(N(C)CCCOC(=O)c4cc5ccccc5o4)CS3(=O)=O)nn2)c1 (stereo unspecified)	0	1	1	2	nt	0	nt	nt
O=C(NCc1ccc(F)cc1)c1cnn2ccccc12	4	1	3	16*	2	-1	13*	1
Cc1ccc(-c2cc(-c3cccs3)[nH]n2)c(O)c1	6	19*	4.3*	19*	3	2.3*	21*	1	LXRb hcDAF ctr=2;hcDAF12 conf=13*
CCOCCN1CCN(c2c(C)c(C)nc3cc(-c4cc(OC)cc(OC)c4)nn23)CC1	5	-3	-1	-4	-1	-2	nt	nt
CCC(=O)Nc1nc2cc(OC)ccc2s1	2	0	1	9	4	-1	nt	nt
CCNCC(=O)Nc1ccc(N2CCOCC2)cc1	-3	0	0	4	0	-1	nt	nt
CC(C(=O)c1ccccc1)[n+]1cccc(C(N)=O)c1 (stereo unspecified)	-2	-1	0	0	-1	-2	nt	nt
O=C(/C=C/c1ccccc1)c1c[nH]c2ccccc12	6	12*	3	20*	4.3*	3.8*	19*	1	LXRb hcDAF ctr=2;hcDAF12 conf=8.3*
COc1cccc2c1OCC(C(=O)OCc1cccnc1)=C2	-1	-2	2	3	-1	-1	nt	nt
COC(=O)c1ccc(N2Cc3ccccc3/C2=N\C(=O)Nc2ccccc2)cc1	-1	-2	0	-1	0	0	nt	nt
CCOc1ccc(/C=N/Nc2ccc(Cl)nn2)c(O)c1	0	1	0	4	1	0	nt	nt
Cc1nc2ccc(NC(=O)c3cc(Cl)ccn3)cc2s1	6	7.0*	4	16*	4	0	15*	1	LXRb hcDAF ctr=1;hcDAF12 conf=5.8*
Fc1ccc2nc(Nc3ccccc3)sc2c1	3	4	3	19*	2	-1	14*	1
Cc1cccc(C)c1NC(=O)c1nc(S(=O)(=O)Cc2ccccc2)ncc1Cl	-8	-4	-4	-9	-4	-1	nt	nt
CC1CCCN(C(=O)CNC(=O)c2sc3ccccc3c2Cl)C1 (stereo unspecified)	1	2	3	6	1	0	nt	nt
COc1cc(Cl)ccc1OCc1cc(C(=O)N2CCCCCC2)no1	-2	1	0	3	1	0	nt	nt
Clc1ccccc1-c1ncc(-c2ccccc2)o1	4	9.7*	2	14*	5.2*	1.4*	21*	1	LXRb hcDAF ctr=1;hcDAF12 conf=7.8*
O=C(Nc1ccccc1F)Nc1ccccc1F	1	1	1	10	-1	-1	nt	nt
O=C(N/N=C/c1ccccc1Cl)c1cccc(F)c1	3	3	3.7*	17*	2	0	13*	1
SMILES	SMARCA2 act	hcDAF-12 act	DAX1 inh-1	hgDAF-12 ag	DAX1 inh-2	ssDAF-12 act	hgDAF12 ag	LXRb DAF12 ctr	others
Cc1ccc(/C(N)=N/OC(=O)c2ccco2)cc1	6	7.8*	4.2*	14*	0	1.2*	19*	1	LXRb hcDAF ctr=1;hcDAF12 conf=5
c1ccc(Nc2nc(-c3ccccn3)cs2)cc1	4	13*	2	13*	1	1.3*	nt	nt	LXRb hcDAF ctr=2;hcDAF12 conf=11*
COc1ccc2oc(C(=O)c3ccccc3)c(N)c2c1	6	7.4*	4	15*	nt	1	20*	1	LXRb hcDAF ctr=2;hcDAF12 conf=6.7*
CCCc1nc2c3ccccc3ccn2c1Cc1ccccc1	0	7.0*	4.1*	23*	nt	1.3*	16*	1	LXRb hcDAF ctr=1;hcDAF12 conf=12*
CCCCn1c(O)c2n(c1=O)Cc1ccccc1N=C2c1ccc(C)cc1	4	7.3*	1	0	nt	0	nt	nt	LXRb hcDAF ctr=0;hcDAF12 conf=4
C[C@@H]1COc2cccc(N3CCC[C@@H]3CO)c2S(=O)(=O)N1	-1	0	1	2	nt	-2	nt	nt
O=C1C(=C(O)c2ccccc2)C(=O)c2ccccc21	2	7.0*	0	3	-1	2.1*	nt	nt	LXRb hcDAF ctr=0;hcDAF12 conf=1
Cc1ccc(C(=O)NC2=NCCS2)cc1Cl	nt	nt	nt	nt	4	nt	nt	nt
O=C(CSc1nnc(-c2cccnc2)n1-c1ccc(Cl)cc1)c1ccc2ccccc2c1	1	-2	0	1	nt	-1	nt	nt
Cc1ccnc(NC(=O)c2ccc(Br)s2)c1	0	14*	3	20*	2	1.6*	17*	1	LXRb hcDAF ctr=1;hcDAF12 conf=9.3*
Cc1ccc(Oc2nc3ccccn3c(=O)c2/C=C(\C#N)C(=O)Nc2c(C)n(C)n(-c3ccccc3)c2=O)c(C)c1	-3	0	0	-1	0	-1	nt	nt
Nc1nc(SCc2ccccc2)c2ncn(C3OC(CO)C(O)C3O)c2n1 (stereo unspecified)	2	0	0	1	0	-1	nt	nt
O=C(Nc1ccc(-c2nc3ccccc3o2)cc1)C1CCCO1 (stereo unspecified)	3	9.7*	3	15*	0	1.1*	21*	1	LXRb hcDAF ctr=2;hcDAF12 conf=7.6*
N#C/C(=C\c1ccc(O)c([N+](=O)[O-])c1)c1nc2ccccc2s1	2	3	0	2	-1	-1	nt	nt
Nc1nn(-c2ccccc2)c(N)c1N=Nc1cccc(F)c1	0	6.0*	0	19*	nt	0	24*	1
